Source: the OligoGym collection

target: CYP20A1; test: pooled miR-30 sensor sort-seq; sequence = guide strand; conditions: shRNA
Note: reference of the scale not given here.

Row | Sequence | sensor-assay potency score (higher = more potent)
1 | ATACTTTGTTTCAATAACCTGT | -0.318
2 | TTTTGAACTTCTTCAGAGGTGG | 0.0133
3 | TTCTTCTGAAAGCTTTAGGAGG | -0.987
4 | TTTGCAGTTATTATGCAACTGG | -0.736
5 | TAAATCGGTCAATTTTTCCTTC | 0.481
6 | TTCATCATCAAACCGATCTGGA | -0.00182
7 | TTATCTAATAATTCTTCTGAAA | -1.37
8 | TTTATCTAATAATTCTTCTGAA | -0.378
9 | TATCATACTGTCTTCTAGGATC | -0.814
10 | TACACTAAGAAGTACTGTGGTC | -0.206
11 | ATGCTGACAATATCTGAGCTGC | -0.739
12 | TCCTTCAATATCTTGAAGCTGG | -0.788

target: CYP2E1; test: as above; conditions: shRNA

Row | Sequence | sensor-assay potency score (higher = more potent)
13 | TTGAAATAGTCACTGTACTTGA | -0.183
14 | ATAGTCACTGTACTTGAACTTT | -0.806
15 | TTGATGGTGCTCCTTCACCCTT | -1.19
16 | TTCATGGAGCTTCTCTTCGATC | -1.27
17 | TTGGGGATGAGGTATCCTCTGA | -0.671
18 | TTGTAGTCAAAATGCTTGCGGA | -0.87
